The panel holds about 79,000 compounds, 15% with a hit somewhere; the sample as a whole holds those more often. Unmarked numbers belong to inactive results. Calls of active or inactive are those of the source. Rule as the data show it: active = growth inhibition above about 70%; inactive = the rest.
Assays:
[1] = NCI Yeast Anticancer Drug Screen. Data for the rad50 strain (AID 155);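 also: 0% = growth of vehicle-only cultures of the same strain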; details: S. cerevisiae rad50 strain growth inhibition; at 50.0 µM; stronger effect = higher value
Procedure, shortened: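 Relative growth inhibition (compound vs vehicle) was measured in yeast with a defined repair-gene alteration.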

[2] = NCI Yeast Anticancer Drug Screen. Data for the mec2-1 strain (AID 157); details: S. cerevisiae mec2-1 strain, at 50.0 µM, stronger effect = higher value
Procedure, shortened: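 Each compound was tested on mec2-1 yeast, a strain altered in DNA damage repair or cell cycle control. Growth inhibition is reported relative to vehicle.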

[3] = NCI Yeast Anticancer Drug Screen. Data for the sgs1 mgt1 strain (AID 161);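 also: 0% = growth of cultures given vehicle only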; details: S. cerevisiae sgs1 mgt1 strain, at 50.0 µM, stronger effect = higher value
Procedure, shortened: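 Test agents were incubated with a DNA-repair-mutant yeast strain. Growth was then read and compared against vehicle-treated controls.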

[4] = NCI Yeast Anticancer Drug Screen. Data for the cln2 rad14 strain (AID 165);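 also: 0% = growth equal to vehicle treated cultures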; details: S. cerevisiae cln2 rad14 strain, at 50.0 µM, stronger effect = higher value
Procedure, shortened: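 Test compounds were added to cln2 rad14 yeast cultures; inhibition of growth was then determined by comparison with vehicle treatment.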

[5] = NCI Yeast Anticancer Drug Screen. Data for the bub3 strain (AID 167); details: S. cerevisiae bub3 mutant strain, at 50.0 µM, stronger effect = higher value
Procedure, shortened: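 Screening used yeast with an engineered genetic alteration affecting cell cycle control. Compound-exposed cultures were compared with vehicle cultures, and reduced growth was taken as inhibition.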

[6] = NCI Yeast Anticancer Drug Screen. Data for the mlh1 rad18 strain (AID 175); details: S. cerevisiae mlh1 rad18 strain growth inhibition; at 50.0 µM; stronger effect = higher value
Procedure, shortened: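 Inhibition values reflect reduced growth of mutant yeast versus vehicle-treated controls following compound exposure; the mutations affect DNA damage repair.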

| Compound | growth inhibition [1] | growth inhibition [2] | growth inhibition [3] | growth inhibition [4] | growth inhibition [5] | growth inhibition [6] |
| --- | --- | --- | --- | --- | --- | --- |
| CC=C(c1ccc(OC)cc1)c1ccc(OC)cc1 | 0.9% | -9.95% | 5% | -46.9% | 2.55% | -4.5% |
| O=C(O)/C=C/C1CCCCC1 | 26.4% | 14.3% | 3.95% | 4.35% | -6.4% | 21.2% |
| CN(C(=O)c1ccc(Cl)cc1)C(=S)N1CCN(c2ccccn2)CC1 | -66% | -33.8% | -36.6% | -3.7% | -13.9% | -43.5% |
| CNSC1CCC2(C)C(=CCC3C2CCC2(C)C(C(C)CCCC(C)C)CCC32)C1 (stereo unspecified) | -1.3% | 1.7% | -9.6% | -5.05% | -3% | 10% |
| C=CCNc1nc2c(s1)CCc1cc(OC)c(OC)cc1-2 | 30.1% | 10.6% | 12% | 29.4% | 15.2% | 61.6% |
| O=C1C2CCOC2N=C2CCCN12 (stereo unspecified) | -1.85% | 5.55% | -3.55% | 1.65% | -5.3% | -11.1% |
| COC(=O)C(=O)C(C(=O)C(=O)Nc1ccc(C)cc1C)c1nc2ccc(Cl)cc2[nH]c1=O (stereo unspecified) | 4.35% | -21.6% | 9.2% | -23.6% | -22.4% | 7.45% |
| OC(c1ccccc1)C(Cl)c1ccccc1 (stereo unspecified) | 1% | -2.25% | 1.9% | -13.8% | -19.3% | 19.8% |
| CCCC[P+](CCCC)(CCCC)C(C(=O)OC)C(C(=O)OC)=C1SC(C(=O)OC)=C(C(=O)OC)S1 (stereo unspecified) | -0.75% | 0.7% | 6.75% | 6.6% | 19.4% | -45.5% |
| NN(c1ccccc1)c1ccccc1 | 23.5% | 6.45% | 35.5% | 25.9% | 24.2% | 19.1% |
| C[C@]1(CO)CCC[C@@]2(C)C1CC[C@H]1CC3C[C@]12CC[C@]3(C)O (stereo partly specified) | 47.2% | 8% | 41.2% | 28.4% | 32.6% | 54.3% |
| COc1ccc2c(c1)c1c3c(ccc4ncn2c43)N(CCO)CCN=1 | -19.6% | -52% | -25.9% | -23.5% | -12% | 1.6% |
| CCOC(=O)c1c[nH]c2ccccc2c1=O | 1.65% | -8.95% | -0.35% | -16% | -7.9% | 2.2% |
| COc1ccc(NC(C)=O)c(C(O)CCNC(C)=O)c1 (stereo unspecified) | -14.1% | -13.3% | -25.9% | -7.8% | -40.1% | -28.5% |
| CCOC(=O)c1c[nH]c2cc3c(cc2c1=O)CCS3 | -27.4% | -57% | -1.45% | 3.95% | 9% | -7.35% |
| N#CCCCCCCl | -9.35% | -26.9% | 10.2% | 4.05% | -15.6% | 14.8% |
| Cc1sc2nc3n(c(=O)c2c1C)N=CN(c1ccccc1)C3 | 3% | 4% | 2.1% | -12.8% | -3.5% | -16.7% |
| Cc1cccc(C)c1OC(=O)/C=C/c1ccccc1 | 31.3% | -10.5% | 33% | -11.2% | -11.8% | 1.05% |
| Nc1ccc(Nc2cc(=O)[nH]c(=O)[nH]2)cc1Cl | 5.8% | 6.6% | 14.1% | 6.2% | -3.2% | -20.8% |
| N#CC(C#N)=CNc1ccccc1 | 5.4% | -8.95% | 7.5% | -20.9% | 9.7% | 4.6% |
| COc1ccc(C(O)(c2ccc(OC)cc2)c2ccccc2Cc2ccccc2OC)cc1 | -61.6% | 1.65% | -22.3% | -20.6% | 0.65% | -21.4% |

| Compound | growth inhibition [1] | growth inhibition [2] | growth inhibition [3] | growth inhibition [4] | growth inhibition [5] | growth inhibition [6] |
| --- | --- | --- | --- | --- | --- | --- |
| O=[N+]([O-])c1ccc(Cl)c(/C=C/c2ncccn2)c1 | 11.4% | 10.1% | 7.9% | -28.1% | -1.45% | 13.9% |
| O=C(O)c1ccccc1CC(C(=O)O)C(=O)O | 14.8% | 4.05% | 3% | 7.95% | -0.6% | 6.15% |
| Cc1ccc(S(=O)(=O)N(CC(O)c2ccccc2)CC(O)c2ccccc2)cc1 (stereo unspecified) | -3.95% | -1.7% | -18.2% | 3.5% | 3.95% | -8% |
| O=C1CCC2=C3C4CCCC5OC6CC(=O)CCC6=C(C6CCCC(OC2C1)C36)C54 (stereo unspecified) | 5.5% | -2.15% | 6.55% | 11.2% | 25.6% | 17.4% |
| CCOC(=O)NCC(C)(C)N(C(=O)OCC)c1ccccc1 | -24.1% | -42.1% | -15.7% | -9.95% | -37.8% | -7.7% |
| Cc1cc(N/N=C/c2ccnc3ccccc23)c2cc3c(cc2n1)OCO3 | 43.4% | 18% | 23.4% | 27% | 31.7% | 20.9% |
| Nc1nnnn1C1CCCCC1 | 9.3% | 3.8% | -4.65% | -8.65% | -11.3% | 20.9% |
| CC1COC(c2ccc(Cl)cc2Cl)O1 (stereo unspecified) | 8.35% | -2.4% | -1.1% | 1.25% | 2.75% | -0.65% |
| C=CCSc1nc2ccc(N3C(=O)C4C5C=CC(C5)C4C3=O)cc2s1 (stereo unspecified) | -15.2% | -2.75% | -6.35% | -17.6% | -8.3% | -27.9% |
| Cc1ccccc1/C1=C/CCCCCC1 | -8.1% | 11.3% | -10.4% | -21.6% | 19.5% | -5.05% |
| CCOC(=O)C1(C(C)C)OC2(O)C3CCCN3C(=O)C(C(C)C)N2C1=O (stereo unspecified) | 8.45% | 10.5% | -3% | 20.3% | 8.8% | 17.4% |
| CCOC(=O)c1ccc2c(c1)C(C)(SC)C(=O)N2 (stereo unspecified) | -12.7% | 0.7% | -2.85% | 4.65% | -6.55% | -1.35% |
| CCCC(SCC(=O)O)SCC(=O)O | 14.4% | -6.05% | -6.85% | -41.8% | -4.75% | -17% |
| Cc1n(C)c(C(O)c2ccccc2)c(Br)[n+]1C (stereo unspecified) | 9.3% | 1.4% | 8.25% | -12.1% | 77.7% (active) | 12.6% |
| O/N=C(/Cc1ccccc1)CC(O)(C(F)(F)F)C(F)(F)F | 90.8% (active) | 89.5% (active) | 87% (active) | 85.8% (active) | 86.7% (active) | 94.3% (active) |
| CC(=O)n1[nH]c(=O)n(-c2ccccc2)c1=O | -23% | -20.1% | -17.9% | 10.1% | -26.1% | -24.5% |
| C=C1OC(=O)C(N)=C1C(C)=O | -2.65% | 23.7% | 9.05% | -5.2% | 3.9% | 12.4% |
| CC1CN(c2nc3ccccc3o2)C(C)CN1c1nc2ccccc2o1 (stereo unspecified) | -7.15% | 5.6% | -9.1% | 11.8% | 9.9% | -12.3% |
| Cc1ccc(C2(O)CC(c3ccc([N+](=O)[O-])o3)=NN2C(=O)COc2ccccc2Cl)cc1 (stereo unspecified) | 46.1% | -15.2% | -0.45% | 0.15% | -1.9% | -6.45% |
| CCCC1OCCO1 | -15.3% | -0.95% | -6.85% | -4.5% | 5.15% | -3.9% |
